Screening results: PubChem, Broad Institute
NOMO-1 viab – STK33 inhibitor candidate reducing NOMO-1 cell viability; NOMO-1 AML viability, CellTiter-Glo luminescence, 72 h; inhibition, % (no concentration beside the values); 37,000 compounds, 7.5% hits; AID 2330; in the data active means inhibition above about 80%; inconclusive means no clear call, values can overlap the other calls
Hedgehog inh – blocks Sonic Hedgehog signaling | Shh-LIGHT2 Gli-luciferase reporter, 30 h | inhibition, % (concentration not given with the values) | 22,000 compounds, 2.1% hits;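 active means mean inhibition across valid replicates above about 65%, limit read from the data; inconclusive means mean under the limit, yet half or more replicates past it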;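 further: pathway switched on by Shh-conditioned medium diluted 1 in 25 in low serum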
PD-1 reversal – activators reversing PD-1 mediated T-cell inhibition; primary human CD4 T cells, PD-L1 beads, CellTiter-Glo 96 h; activation, % (concentration not given with the values); 29,000 tested, under 10 active; AID 2316; call rule not given here
YB-1 expression – YB-1 expression inhibition | delta delta Cp (YB-1 minus CDIP) (no concentration beside the values) | 30,000 compounds, 0.37% hits | U2OS, qRT-PCR YB-1 vs CDIP delta delta Cp, 16 h; hits give high values; zero = DMSO, each unit about twofold | AID 434959;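 active means delta delta Cp rounded down to an integer at or above 3, about 3 SD of DMSO wells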;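 further: higher means less YB-1 transcript or more CDIP transcript relative to DMSO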
MITF inh – inhibitors of MITF; TRPM1 promoter luciferase, luminescence, 24 h; inhibition, % (concentration not given with the values); 37,000 compounds, 0.28% hits; AID 2240; in the data active means inhibition above about 85%; inconclusive means no clear call, values can overlap the other calls; inactive means below about 68%;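 further: human melanocyte line stably carrying TRPM1 promoter luciferase reporter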
A number is an active result; i = inactive; ? = inconclusive; nt = not tested or not shown. Only some compounds are listed: those with a hit (about 7.4% of all), similar ones and a draw of the others.

SMILES | NOMO-1 viab | Hedgehog inh | PD-1 reversal | YB-1 expression | MITF inh
C[C@@H]1CN([C@H](C)CO)C(=O)Cc2cc(NS(=O)(=O)c3cn(C)cn3)ccc2O[C@@H]1CN(C)Cc1ccc(Oc2ccccc2)cc1 | i | nt | i | i | i
CCn1c(Sc2ncnc3c2sc2nc(C)cc(C)c23)nnc1-c1cccs1 | 104 | nt | i | i | i
CS(=O)(=O)N(CC(=O)Nc1ccc(C(F)(F)F)cc1)c1cccc(C(F)(F)F)c1 | i | nt | i | nt | i
CN(C)c1ccc(/C=C2\C(=O)Nc3ccccc32)c2ccccc12 | 85.5 | i | i | i | i
C[C@H]1CN([C@@H](C)CO)C(=O)c2cccc(NC(=O)Nc3ccc(F)cc3)c2O[C@@H]1CN(C)Cc1ccccc1 | 100.8 | i | nt | i | i
C[C@@H]1CN([C@H](C)CO)C(=O)Cc2cc(NS(=O)(=O)c3ccc(F)cc3)ccc2O[C@@H]1CN(C)Cc1ccc(Cl)c(Cl)c1 | 106.2 | nt | i | i | i
O=C(CC(Sc1ccccc1C(=O)O)c1ccc(F)cc1)c1ccc(F)cc1 (centres undefined) | 117 | i | i | i | i
C[C@@H]1CN([C@@H](C)CO)C(=O)c2cc(NS(=O)(=O)c3ccccc3)ccc2O[C@@H]1CN(C)Cc1ccc(Oc2ccccc2)cc1 | 118 | i | i | i | i
C[C@H](CO)N1C[C@H](C)[C@@H](CN(C)Cc2ccc(Oc3ccccc3)cc2)Oc2ccc(NS(=O)(=O)c3ccc(F)cc3)cc2C1=O | i | nt | i | i | i
CNC[C@H]1Oc2c(NC(=O)C3CC3)cccc2C(=O)N([C@@H](C)CO)C[C@H]1C | i | i | i | i | i
C[C@H]1CN([C@@H](C)CO)C(=O)c2cc(NS(=O)(=O)c3cccs3)ccc2O[C@H]1CN(C)CC1CC1 | i | i | i | i | i
CSc1nc(N)nc(SC(C(=O)O)c2ccccc2)c1C#N (centres undefined) | i | nt | i | nt | i
COC(=O)c1ccccc1NC(=O)CN(c1ccc(I)cc1)S(C)(=O)=O | i | nt | i | nt | i
C[C@@H]1CN([C@@H](C)CO)C(=O)c2cccc(NC(=O)Nc3ccc(C(F)(F)F)cc3)c2O[C@H]1CN(C)Cc1ccccc1 | 103 | i | i | i | i
C[C@H]1CN([C@@H](C)CO)C(=O)Cc2cc(N(C)C)ccc2O[C@H]1CN(C)C(=O)Nc1ccc2c(c1)OCO2 | i | i | nt | i | i
COC(=O)c1ccc(Cl)c(NC(=O)CN(c2ccc(I)cc2)S(C)(=O)=O)c1 | 120 | nt | i | nt | i
C[C@H](CO)N1C[C@H](C)[C@H](CN(C)Cc2ccc(Cl)c(Cl)c2)Oc2ccc(NC(=O)Nc3cccc4ccccc34)cc2CC1=O | i | i | i | i | i
COc1ccc(NC(=O)Nc2ccc3c(c2)C(=O)N([C@H](C)CO)C[C@H](C)[C@H](CN(C)C(=O)Nc2ccc(C(F)(F)F)cc2)OCCCC[C@@H](C)O3)cc1 | i | i | i | i | i
C[C@@H]1CN([C@H](C)CO)C(=O)c2cc(NC(=O)Cc3cn(C)c4ccccc34)ccc2O[C@H]1CN(C)S(=O)(=O)c1cn(C)cn1 | i | nt | i | i | i
Cc1ccc(C(=O)NCCNc2ccccc2[N+](=O)[O-])cc1 | i | nt | i | nt | i
C[C@@H]1CN([C@H](C)CO)C(=O)Cc2cc(NS(=O)(=O)c3ccc(Cl)cc3)ccc2O[C@H]1CN(C)CC1CCCCC1 | 127 | i | i | i | i
CC(C)S(=O)(=O)c1csc(NC(=O)N2CCCCC2)c1Cl | i | i | i | i | i
CC(=O)Oc1ccc2c(c1)CCC1C2CC[C@@]2(C)C1CC[C@@H]2OC(C)=O (some centres undefined) | i | 67 | nt | i | i
COC(=O)c1cc(NC(=O)CN(c2cc(Cl)c(Cl)cc2Cl)S(C)(=O)=O)ccc1Cl | 133 | nt | i | nt | i
C[C@@H]1CN([C@H](C)CO)C(=O)c2cccc(NC(=O)c3cnccn3)c2O[C@H]1CN(C)Cc1ccc(C(=O)O)cc1 | i | i | i | i | i
SMILES | NOMO-1 viab | Hedgehog inh | PD-1 reversal | YB-1 expression | MITF inh
C[C@H]1CN([C@@H](C)CO)C(=O)Cc2cc(NC(=O)Nc3cccc4ccccc34)ccc2O[C@H]1CN(C)Cc1ccc(Cl)c(Cl)c1 | 88 | i | i | i | i
C[C@@H]1CN([C@H](C)CO)C(=O)c2cc(NS(=O)(=O)c3ccc(Cl)cc3)ccc2O[C@@H]1CN(C)Cc1ccc(Oc2ccccc2)cc1 | 121.7 | i | i | i | i
C[C@@H]1CN([C@H](C)CO)C(=O)c2cc(NC(=O)NC3CCCCC3)ccc2O[C@@H]1CN(C)Cc1ccc(Oc2ccccc2)cc1 | i | 91 | i | i | i
C[C@@H]1CN([C@@H](C)CO)C(=O)c2cccc(NC(=O)Nc3ccccc3)c2O[C@H]1CN(C)Cc1ccc(C(F)(F)F)cc1 | 88 | 74 | i | i | i
C[C@@H]1CN([C@H](C)CO)C(=O)c2cccc(NC(=O)C3CC3)c2O[C@H]1CN(C)C(=O)NC1CCCCC1 | i | i | i | i | i
Cc1ccc(S(=O)(=O)Nc2ccc3c(c2)CC(=O)N([C@@H](C)CO)C[C@H](C)[C@H](CN(C)Cc2ccc(-c4ccccc4)cc2)O3)cc1 | i | i | nt | i | i
CC(C)S(=O)(=O)c1csc(NC(=O)Nc2cc(C(F)(F)F)cc(C(F)(F)F)c2)c1Cl | 112.7 | 106.5 | i | i | i
O=S(=O)(N[C@H]1CCN(Cc2cccc(OCCO)c2)C1)c1ccc2ccccc2c1 | nt | nt | nt | i | nt
C[C@H](CO)N1C[C@H](C)[C@H](CN(C)C(=O)Nc2ccccc2)Oc2ccc(NC(=O)Nc3ccc(C(F)(F)F)cc3)cc2C1=O | 103.2 | i | i | i | i
C=C1C(=O)O[C@@H]2CC=C(CCC(C)O)C(C)C[C@@H]12 (some centres undefined) | 121.1 | i | i | i | i
C[C@H](CO)N1C[C@H](C)[C@@H](CN(C)Cc2ccc(C(F)(F)F)cc2)Oc2c(NC(=O)Nc3ccccc3)cccc2C1=O | 93 | i | nt | i | i
C[C@H]1CN([C@@H](C)CO)C(=O)c2cccc(NC(=O)Nc3ccc(C(F)(F)F)cc3)c2O[C@H]1CN(C)Cc1ccccc1 | i | i | nt | i | i
C[C@H]1CN([C@@H](C)CO)C(=O)c2cc(NC(=O)NC3CCCCC3)ccc2O[C@H]1CN(C)Cc1ccncc1 | 100 | nt | i | i | i
C[C@H](CO)N1C[C@H](C)[C@@H](CN(C)Cc2ccccc2)Oc2c(NC(=O)Nc3ccc(F)cc3)cccc2C1=O | 97.9 | i | i | i | i
C[C@H]1CN([C@@H](C)CO)C(=O)Cc2cc(NC(=O)Cc3cn(C)c4ccccc34)ccc2O[C@H]1CN(C)Cc1ccc(C(F)(F)F)cc1 | 83 | i | nt | i | i
C[C@H]1CN([C@@H](C)CO)C(=O)c2cccc(NC(=O)Nc3cccc4ccccc34)c2O[C@H]1CN(C)S(=O)(=O)c1cccs1 | i | i | i | i | i
Cc1ccc(NC(=O)CN(c2cc(Cl)c(Cl)cc2Cl)S(C)(=O)=O)cc1 | i | nt | i | nt | i
